Measurements published in PubChem BioAssay AID1159580 (chemical genetic matrix, 2015).
The whole screen tested about 5,500 compounds, of which about 2,000 (36%) were called active. Not shown: some 18% with an inconclusive outcome. No stated cut-off is given here; in the data, active means normalized growth mostly below about 0.91 (no sharp cut-off); inconclusive means no clear call, values can overlap the other calls; inactive means mostly above about 0.92. Some of the results follow.

Test: chemical genetic growth profiling, strain panel (AID 1159580);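 further: tested at 20 µM; growth read once vehicle control cultures reached saturation at 30 °C; 1 = growth at the plate median or of vehicle wells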
Details: growth OD
[1] = S. cerevisiae deletion strains, locus YAL013W, strain DEP1, stronger effect = lower value
[2] = S. cerevisiae deletion strains, locus YBR229C, strain ROT2, stronger effect = lower value
[3] = S. cerevisiae deletion strains, locus YCL061C, strain MRC1, stronger effect = lower value
[4] = S. cerevisiae deletion strains, locus YDL101C, strain DUN1, stronger effect = lower value
[5] = S. cerevisiae deletion strains, locus YDR150W, strain NUM1, stronger effect = lower value
[6] = S. cerevisiae deletion strains, locus YEL061C, strain CIN8, stronger effect = lower value
[7] = S. cerevisiae deletion strains, locus YGR078C, strain PAC10, stronger effect = lower value
[8] = S. cerevisiae deletion strains, locus YHR030C, strain SLT2, stronger effect = lower value
[9] = S. cerevisiae deletion strains, locus YHR087W, strain rtc3, stronger effect = lower value
[10] = S. cerevisiae deletion strains, locus YJR043C, strain POL32, stronger effect = lower value
[11] = S. cerevisiae deletion strains, locus YJR075W, strain HOC1, stronger effect = lower value
[12] = S. cerevisiae deletion strains, locus YLR039C, strain RIC1, stronger effect = lower value
[13] = S. cerevisiae deletion strains, locus YLR058C, strain SHM2 (second series), stronger effect = lower value
[14] = S. cerevisiae deletion strains, locus YLR085C, strain ARP6, stronger effect = lower value
[15] = S. cerevisiae deletion strains, locus YLR262C, strain YPT6, stronger effect = lower value
[16] = S. cerevisiae deletion strains, locus YML094W, strain GIM5, stronger effect = lower value
[17] = S. cerevisiae deletion strains, locus YMR219W, strain ESC1, stronger effect = lower value
[18] = S. cerevisiae deletion strains, locus YMR263W, strain SAP30, stronger effect = lower value
[19] = S. cerevisiae deletion strains, locus YNL128W, strain TEP1, stronger effect = lower value
[20] = S. cerevisiae deletion strains, locus YNL153C, strain GIM3, stronger effect = lower value
[21] = S. cerevisiae deletion strains, locus YNL298W, strain CLA4 (second series), stronger effect = lower value
[22] = S. cerevisiae deletion strains, locus YNL322C, strain KRE1, stronger effect = lower value
[23] = S. cerevisiae deletion strains, locus YNR030W, strain Alg12, stronger effect = lower value
[24] = S. cerevisiae deletion strains, locus YPL055C, strain LGE1, stronger effect = lower value
[25] = S. cerevisiae deletion strains, locus YPL241C, strain CIN2, stronger effect = lower value
[26] = S. cerevisiae deletion strains, locus YPR135W, strain CTF4, stronger effect = lower value
[27] = S. cerevisiae strains, strain wild type, stronger effect = lower value
[28] = S. cerevisiae deletion strains, locus YJL187C, strain SWE1, stronger effect = lower value
[29] = S. cerevisiae deletion strains, locus YKL190W, strain CNB1, stronger effect = lower value
[30] = S. cerevisiae deletion strains, locus YOL006C, strain TOP1, stronger effect = lower value
[31] = S. cerevisiae deletion strains, locus YGR229C, strain SMI1, stronger effect = lower value
[32] = S. cerevisiae deletion strains, locus YDL134C, strain PPH21, stronger effect = lower value

Measured: normalized growth

Cc1ccc(S(=O)(=O)N2CCC(C(c3ccccc3)c3ccccc3)CC2)cc1
inactive: [1] 0.998 | [2] 0.989 | [3] 0.963 | [4] 0.975 | [5] 0.948 | [6] 0.994 | [7] 0.972 | [8] 0.971 | [9] 1.05 | [10] 1 | [11] 1 | [12] 0.97 | [13] 1.01 | [14] 0.989 | [15] 0.989 | [16] 1 | [17] 0.993 | [18] 0.994 | S. cerevisiae deletion strains, locus YMR307W, strain GAS1, stronger effect = lower value 1.24 | [19] 0.969 | [20] 0.988 | [21] 0.971 | [22] 0.999 | [23] 1.01 | [24] 1.06 | [25] 0.986 | [26] 0.986 | [27] 0.974

O=S(=O)(c1ccc(Cl)cc1)N1CCN(Cc2ccccc2)CC1
active: [15] 0.809
inactive: [1] 1.01 | [2] 0.99 | [3] 1.01 | [4] 0.985 | [5] 0.986 | [6] 0.958 | [7] 0.992 | [8] 0.856 | [9] 0.978 | [10] 1.01 | [11] 0.982 | [12] 0.846 | [13] 1 | [14] 0.985 | [16] 0.967 | [17] 0.994 | [18] 1.02 | [20] 1 | [21] 0.956 | [22] 0.998 | [23] 0.987 | [24] 0.972 | [25] 0.978 | [26] 0.923 | [27] 0.987

CC(=O)Nc1ccc(S(=O)(=O)NCCCN2CCN(Cc3ccccc3)CC2)cc1Cl
inactive: [1] 0.993 | [2] 1.01 | [3] 0.999 | [4] 0.952 | [5] 0.924 | [6] 1.04 | [7] 0.983 | [8] 1.03 | [9] 1.02 | [28] 1.01 | [10] 0.992 | [11] 1.01 | [29] 0.993 | [12] 0.992 | [13] 1.01 | [14] 1.02 | [15] 1 | [16] 1.01 | [17] 0.996 | [18] 0.944 | [19] 0.986 | [20] 0.994 | [21] 0.969 | [22] 0.999 | [23] 0.99 | [30] 1.02 | [24] 0.915 | [25] 1 | [26] 0.926

O=C(Cc1ccccc1)NC1CCN(S(=O)(=O)c2ccc(Cl)cc2)CC1
inactive: [1] 1.01 | [2] 1 | [3] 0.992 | [4] 1.01 | [5] 0.996 | [6] 1.01 | [7] 0.98 | [31] 0.992 | [8] 0.973 | [9] 1 | [10] 0.985 | [11] 0.962 | [29] 0.994 | [12] 1 | [13] 0.993 | [14] 1.01 | [15] 1.01 | [16] 1 | [17] 0.999 | [18] 0.992 | [20] 0.982 | [21] 1.03 | [22] 0.998 | [23] 1 | [30] 1.02 | [24] 0.986 | [25] 1.03 | [26] 0.971 | [27] 1.01

Cc1ccc(S(=O)(=O)N2CCCCCC2)cc1
inactive: [1] 0.98 | [2] 0.997 | [3] 0.997 | [4] 0.985 | [32] 0.999 | [5] 0.976 | [6] 1.01 | [7] 0.985 | [31] 0.988 | [8] 0.896 | [9] 1.03 | [10] 0.999 | [11] 0.998 | [12] 0.881 | [13] 0.998 | [14] 0.921 | [15] 0.928 | [16] 1.02 | [17] 0.983 | [18] 1 | [20] 0.987 | [21] 0.983 | [22] 0.972 | [23] 0.983 | [30] 0.961 | [24] 1.04 | [25] 0.984 | [26] 0.843 | [27] 1

Cc1ccc(S(=O)(=O)N2CCN(CCOc3ccccc3)CC2)cc1
active: [15] 0.701
inactive: [1] 1 | [2] 0.994 | [3] 0.982 | [4] 0.992 | [32] 1 | [5] 0.961 | [6] 0.972 | [7] 0.993 | [31] 0.99 | [8] 0.896 | [9] 0.995 | [28] 0.995 | [10] 1 | [11] 0.984 | [12] 0.828 | [13] 0.987 | [14] 0.966 | [16] 0.944 | [17] 0.985 | [19] 0.997 | [20] 0.989 | [21] 0.96 | [22] 0.997 | [23] 0.967 | [24] 0.953 | [25] 0.982 | [26] 0.99
